The source of these data is PubChem BioAssay (NCATS).

Assay [1] is described as follows: HEK-293 Cancer Cell Toxicity qHTS against the NCATS CANVASS Library (AID 1347355). Note: nearly all actives have a fitted effect of over 65% in size. Note: potency is the fitted concentration of half-maximal effect. Put shortly: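 Cells were seeded at 1000 per well and allowed to settle 4 hours at 37 degrees C before pin transfer of compounds as an 11-point series. Viability was read by CellTiter-Glo luminescence after 72 hours' exposure.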
On the technique in general: qHTS replaces the single test concentration by a dilution series.

Assay [2] deals with NAD(P)H diaphorase (Clostridium kluyveri). In words: Diaphorse counterscreen qHTS: Assay Interference Panel against the NCATS CANVASS Library (AID 1347362). Note: potency is the fitted concentration of half-maximal effect. The gist of the method: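 Clostridium kluyveri diaphorase in PBS + 0.01% Tween-20 preincubated 15 min with compounds. Resazurin and NADH then added for 5 min at room temperature in the dark; resorufin fluorescence read (ex 525, em 598).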
On the technique in general: The purpose of a counterscreen is to sort out artefacts and off-target activity.

A short description of assay [3]: KB-8-5-11 Cancer Cell Toxicity qHTS against the NCATS CANVASS Library (AID 1347364). Note: nearly all actives have a fitted effect of over 75% in size. Note: potency is the fitted concentration of half-maximal effect. Put shortly:
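KB-8-5-11 cells (500/well) in DMEM + 10% FBS were exposed to compounds in an 11-point qHTS series for 72 hr at 37C, 5% CO2. Viability was read by CellTiter-Glo luminescence.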

Assay [4] can be described thus: KB-3-1 Cancer Cell Toxicity qHTS against the NCATS CANVASS Library (AID 1347366). Note: nearly all actives have a fitted effect of over 75% in size. Note: potency is the fitted concentration of half-maximal effect. Put shortly: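 KB-3-1 cells (500 cells/well) in DMEM + 10% FBS were treated with compounds for 72 hr at 37C, 5% CO2. Viability was read as CellTiter-Glo luminescence after 10 minutes at room temperature.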
Assay [5] concerns the target Nuclear receptor subfamily 1 group I member 3 (Homo sapiens) (UniProt Q14994). The experiment in a line: qHTS for Constitutive Androstane Receptor (CAR) Antagonist screened against the NCATS CANVASS Library (AID 1347372). Note: potency is the fitted concentration of half-maximal effect. The gist of the method:
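HepG2 cells stably carrying hCAR and CYP2B6-2.2kb luciferase reporter, 2500 cells/well, compound with 50 nM CITCO agonist for 24hr at 37C. ONE-Glo luminescence measured CAR activity; CellTiter-Fluor read viability.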

Assay [6] is described as follows: DH5-alpha competent E. coli microbial cell viability qHTS against the NCATS CANVASS Library (AID 1347377). Particulars: outcome: dose series up to 46.1 µM unless noted. The gist of the method: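 DH5-alpha E. coli suspension (0.9 OD culture diluted to 0.2 OD) exposed to compounds in an 11-point series, overnight at 37C, 5% CO2. Viability read as ATP by BacTiter-Glo luminescence after 20 min at room temperature.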

A short description of assay [7]: qHTS for H2AX Agonists against the NCATS CANVASS Library (AID 1347378). Note: potency is the fitted concentration of half-maximal effect. The gist of the method: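 CHO-K1 cells were plated overnight at 37C, then exposed to compounds (concentration series, 0.76% DMSO final) for 3 hr at 37C. Lysates received Eu-cryptate anti-pH2AX (S139) and d2 anti-H2AX antibodies; after 24 hr at room temperature, TR-FRET 665/620 nm ratio was read.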

Assay [8] in a line: Viability qHTS for inhibitors of the SERCaMP assay screened against the NCATS CANVASS Library (AID 1347400). Note: nearly all actives have a fitted effect of over 70% in size. Note: potency is the fitted concentration of half-maximal effect. The gist of the method:
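SH-SY5Y-GLuc SERCaMP MJH297-derived cells (1000 cells/well) were pre-incubated 4 h at 37C, then exposed to compounds for 48 h. Viability was read as CellTiter-Glo luminescence; bortezomib served as positive control.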

Assay [9] can be described thus: qHTS for inhibitors of Rabies Virus screened against the NCATS CANVASS Library (AID 1347402; calls by dose curve; note: series mostly up to about 46 µM).

Records with an inconclusive call do not appear. Unmarked numbers belong to inactive results. Calls of active or inactive are those of the source. Unless noted, calls come from the whole dose curve; as a rule, active = well fitted curve in the direction sought with a large enough effect; inconclusive = small, poorly fitted or top-dose-only effect, or another doubt; inactive = no such curve, though single readings can be large; an effect the other way counts as inactive or inconclusive.

Chain of Nuclear receptor subfamily 1 group I member 3 (Homo sapiens) (Q14994 whole entry, looked up): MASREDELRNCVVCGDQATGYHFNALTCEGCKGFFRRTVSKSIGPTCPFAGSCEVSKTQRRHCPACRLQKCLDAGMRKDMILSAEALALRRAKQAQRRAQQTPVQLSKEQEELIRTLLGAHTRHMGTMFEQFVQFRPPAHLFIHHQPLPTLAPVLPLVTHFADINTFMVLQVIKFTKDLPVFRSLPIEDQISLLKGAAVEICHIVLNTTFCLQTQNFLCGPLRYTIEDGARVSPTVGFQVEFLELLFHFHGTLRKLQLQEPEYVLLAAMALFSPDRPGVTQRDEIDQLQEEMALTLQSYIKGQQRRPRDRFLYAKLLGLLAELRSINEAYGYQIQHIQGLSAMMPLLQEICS

`C/C=C(\C)C(=O)O[C@@H]1[C@@H](O)[C@@H]2O[C@H]3[C@H](O[C@@H](CCCCC)CCCCCCC(=O)CCC(=O)OC[C@@H](O2)[C@H]1OC(=O)/C=C/c1ccccc1)O[C@H](C)[C@H](OC(C)=O)[C@@H]3O`: the Potency is 0.118 µM (active) in assay [1], 1.48 µM (active) in assay [3], 0.118 µM (active) in assay [4] and 0.0524 µM (active) in [5]. Further, the Potency entry in assay [2] and in assay [7] was “inactive” throughout. Further, the outcome in [6] was inactive.

As to `CO[C@@]12c3c(C)cc(O)c4c(=O)occ(c34)C(=O)[C@@H]1[C@]13COC(=O)c4c(O)cc(C)c(c41)C(=O)[C@H]2[C@@H]3OC(C)=O`, the Potency result in assay [1], in [3], in assay [4], in assay [5], in [7] and in [8] was “inactive” each time. Moreover, the result in [6] and in [9] was inactive.

For the molecule `COC1C(O)C(C)OC(OC2C(Oc3cccc4c(O)c5c(=O)oc6ccc(C)c7c(=O)oc(c34)c5c67)OC(C)C(O)C2O)C1O` (stereo not given), the Potency in assay [1] is 14.8 µM (active); in assay [5], 11.7 µM (active); in [7], 27.3 µM (active); in assay [8] it was 34 µM (active). Also, the molecule was classed as inactive in assay [6] and in [9].

For `CCCC[C@@H](C)/C=C1/CN2CCC[C@H]2[C@@](C)(O)[C@@H]1O`, the Potency result in assay [1], in [2], in assay [3], in assay [4], in assay [5] and in assay [7] was “inactive” throughout. Besides, the Potency entry in assay [8] was “inactive”. Moreover, the molecule was classed as inactive in assay [6] and in assay [9].

In the case of `C=C(C)[C@H]1C(=O)c2c3c(cc4c5c(n1c24)[C@@]1(C)[C@@H](CC[C@H]2[C@](C)(/C=C/C=C(\C)C(=O)O)[C@@H](O)CC[C@@]21C)C5)C1=CC(C)(C)OC(C)(C)[C@H]1[C@@H]3O`, the Potency in assay [4] is 16.6 µM (active); in assay [7], 13.7 µM (active). The call in [6] was inactive.

Consider `CCC(=O)N[C@@H](C[C@H](C)C(Cl)(Cl)Cl)C(=O)N1C(=O)C=C(OC)[C@@H]1C[C@H](C)C(Cl)Cl`, for which the Potency entry in assay [1], in assay [2], in assay [4], in assay [7] and in [8] was “inactive” each time.

Consider `CC[C@@H]1CN2CCC3(Nc4cccc(OC)c4C3=O)[C@@H]2C[C@@H]1/C(=C\OC)C(=O)OC` (stereo not given in full), for which the Potency entry in assay [1], in assay [2], in [3], in assay [4], in assay [7] and in assay [8] was “inactive” in each case. For the same molecule, the molecule was called inactive in assay [6] and in assay [9].

`COC1=C(C2=C(OC)C(=O)c3cc4c(c(O)c3C2=O)C(=O)O[C@H](C)C4)C(=O)c2c(cc3c(c2O)C(=O)O[C@H](C)C3)C1=O`: the Potency entry in assay [1], in assay [3], in [4], in assay [5], in assay [7] and in assay [8] was “inactive” in each case. Also, the Potency in assay [2] was 1.45 µM (active). Also, the outcome in assay [6] was “inactive [at 15.4 µM]”. Besides, in assay [9], the result was inactive.

`C[C@]12CCC[C@](C)(C(=O)O)[C@@H]1CC[C@@]1(C)c3cocc3CC[C@H]21`: in [9], the result was inactive.

Take `C/C=C/[C@@H]1[C@H]2C[C@@H](C)CC[C@@H]2C(C)=C[C@H]1C(=O)c1c(O)c(-c2ccc(O)cc2)c[nH]c1=O`: the Potency entry in assay [2], in assay [5], in assay [7] and in assay [8] was “inactive” in each case. The Potency is 20.9 µM (active) in [3] and 18.7 µM (active) in assay [4]. In addition, the call in assay [6] was inactive.

As for `C/C=C1/CN2CC[C@@]34c5ccccc5N(C)[C@@H]3[C@@H]2C[C@@H]1[C@H]4C(=O)OC`, the Potency entry in assay [1], in assay [2], in assay [3], in [4], in assay [5] and in assay [7] was “inactive” in each case. Moreover, the Potency result in assay [8] is “inactive”. Also, the result in assay [6] and in [9] was inactive.

Take `CC[C@@H]1CN2CCc3c([nH]c4cccc(OC)c34)[C@@H]2C[C@@H]1/C(=C\OC)C(=O)OC`: in [1], the Potency was 18.7 µM (active). For the same molecule, the Potency entry in [2], in assay [5], in assay [7] and in assay [8] was “inactive” in each case. Further, the molecule was classed as inactive in assay [6] and in assay [9].

As for `C/C=C1/CN2C3CC1C1=CCC(=O)N4c5ccccc5[C@@]3(C[C@@H]2C2=C[C@H]3C5CC6N(CC[C@@]67c6ccccc6N(C2=O)[C@@H]37)C/C5=C/C)[C@H]14` (stereo not given in full), the Potency in assay [1] was 7.43 µM (active); in assay [3], 16.6 µM (active); in [8], 42.8 µM (active). Further, the Potency result in assay [2] is “inactive”.

Regarding `C[C@]12CCC3[C@@H](CC[C@@H]4C[C@@H](O)CC[C@]34CO)[C@@]1(O)CC[C@@H]2C1=CC(=O)OC1` (stereo not given in full), the Potency was 1.87 µM (active) in assay [1]; 0.935 µM (active) in assay [3]; 1.32 µM (active) in assay [4]; 4.17 µM (active) in assay [5]; 1.91 µM (active) in [8]. The Potency result in [2] and in assay [7] was “inactive” throughout. Further, in assay [6], the molecule was called inactive.

On to `CCCC[C@@H]1CC[C@H]2CCCC(CCCO)N12` (stereo not given in full), for which the Potency result in assay [1], in [2], in [3], in [4], in assay [5] and in assay [7] was “inactive” each time. Moreover, the Potency result in assay [8] is “inactive”. The outcome in assay [6] and in [9] was inactive.
